Activity calls are given as the source filed them. No rule for the calls is given here.
Molecular target: Estrogen receptor (Homo sapiens) (UniProt P03372)
Experiment: ERalpha ligand binders by competition, primary screen, cell-based, Cos7 ERalpha-GFP, flow cytometry (AID 1211);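 also: 0% = DMSO vehicle wells and 100% = no E2-Alexa633 signal left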
Conditions: fluorescent ligand competition, stronger effect = higher value

Estrogen receptor (Homo sapiens), sequence (P03372 whole entry, looked up): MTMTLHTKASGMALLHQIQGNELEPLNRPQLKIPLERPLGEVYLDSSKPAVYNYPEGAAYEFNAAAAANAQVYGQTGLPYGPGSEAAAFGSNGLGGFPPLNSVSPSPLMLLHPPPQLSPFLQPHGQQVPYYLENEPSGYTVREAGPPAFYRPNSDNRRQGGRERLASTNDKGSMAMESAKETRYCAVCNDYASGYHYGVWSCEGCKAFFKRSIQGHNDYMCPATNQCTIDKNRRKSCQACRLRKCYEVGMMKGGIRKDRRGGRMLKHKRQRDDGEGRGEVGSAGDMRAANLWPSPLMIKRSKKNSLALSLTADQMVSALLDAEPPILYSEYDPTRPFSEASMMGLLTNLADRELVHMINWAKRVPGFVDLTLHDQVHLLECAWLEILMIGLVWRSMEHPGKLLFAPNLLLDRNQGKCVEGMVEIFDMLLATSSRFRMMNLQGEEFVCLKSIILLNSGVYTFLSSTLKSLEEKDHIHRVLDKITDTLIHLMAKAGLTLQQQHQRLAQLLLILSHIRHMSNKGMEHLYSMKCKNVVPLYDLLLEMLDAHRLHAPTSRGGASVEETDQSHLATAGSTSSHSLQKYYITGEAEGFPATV

SMILES | inhibition of ligand binding (at 10 µM) | inhibition of ligand binding (binding inhibition, at 0.1 µM) [%]
COc1ccc(-c2nc(C(N)=O)c3[nH]c(=O)n(-c4cccc(Cl)c4)c3n2)cc1OC | 0% (inactive) | 6
CC1CCCN(c2nc3c(c(=O)[nH]c(=O)n3C)n2Cc2ccccc2Cl)C1 (stereo unspecified) | 33% (inactive) | 58
Nc1ccc(-c2nc3ccc([N+](=O)[O-])cc3[nH]2)cc1 | 36% (active) | 82
O=C(O)c1ccc(Cl)c2c1C1C=CCC1C(c1ccccn1)N2 (stereo unspecified) | 43% (inactive) | 10
O=C(O)c1ccc(NS(=O)(=O)c2ccc3c(c2)C2C=CCC2C(c2ccccc2F)N3)cc1 (stereo unspecified) | 62% (inactive) | 5
Oc1ccc(/C=C/c2nc(-c3ccccc3O)n(-c3ccccc3)n2)cc1 | 11% (inactive) | 58
Oc1ccc(-c2cn3c(n2)SCC3)cc1O | 19% (inactive) | 28
Cc1ccc(N=Cc2c(O)n(-c3ccc4c(c3)OCO4)c(=O)c3ccccc23)cc1 | 49% (inactive) | 19
COC1=C/C(=C/c2c(N)n3cc(C)sc3nc2=O)C=CC1=O | 34% (inactive) | 10
CCOC(=O)C1=c2/c(=C/c3ccccc3OC)c(N)c(C#N)n2C(=O)C(c2ccccc2OC)S1 (stereo unspecified) | 34% (inactive) | 21
CCOC(=O)N1CCN(c2ccc(O)cc2)CC1 | 57% (inactive) | 56
Oc1ccc(N=Cc2ccc(O)c(O)c2)cc1 | 0% (inactive) | 41
Cc1ccc(C(=O)N/N=C/c2ccc([N+](=O)[O-])s2)cc1 | 40% (active) | 73
Cc1snc2sc(C(=O)c3ccc(Br)cc3)c(N)c12 | 48% (inactive) | 29
O=C(CSc1nc2c(cnn2-c2ccccc2)c(=O)[nH]1)c1ccc(Cl)cc1 | 18% (inactive) | 1
CN(C)C(=O)c1ccc2c(c1)C1C3CCC(C3)C1C(c1ccccc1)N2 (stereo unspecified) | 0% (inactive) | 24
Nc1ccc2nc(-c3cccnc3)[nH]c2c1 | 44% (inactive) | 26
CCCc1nc2sc3ccccc3c(=O)c2c(=O)n1Cc1ccco1 | 42% (inactive) | 1
Cn1nc([N+](=O)[O-])c2c(-c3nc4ccccc4s3)c(N)n(C3CCCCC3)c2c1=O | 30% (inactive) | 18

SMILES | inhibition of ligand binding (at 10 µM) | inhibition of ligand binding (binding inhibition, at 0.1 µM) [%]
c1ccc(Cc2nnc3sc(-c4ccco4)nn23)cc1 | 34% (inactive) | 12
CCOC(=O)c1c(C)oc2c1c(C=NC1CCS(=O)(=O)C1)c(O)c1ccccc12 (stereo unspecified) | 29% (inactive) | 43
O=c1cc(-c2ccco2)oc2c1ccc1ccccc12 | 48% (inactive) | 4
COC(=O)c1c(NC(=O)Cc2cccs2)sc2c1CCCC2 | 57% (active) | 70
Cc1ccc(Cn2c(NC(=O)c3ccco3)nc3ccccc32)cc1 | 29% (inactive) | 11
CCCSC1=N/C(=C\C=C\c2ccco2)C(=O)S1 | 0% (inactive) | 31
O=C(CCCn1c(=S)[nH]c2cc3c(cc2c1=O)OCO3)N1CCN(c2ccc(Cl)cc2)CC1 | 30% (inactive) | 27
CCOc1ccccc1-n1nnnc1SCC(=O)NC(=O)NCc1ccco1 | 5% (inactive) | 5
Cc1ccc(S(=O)(=O)Cc2ccc(C(=O)N3CCN(Cc4ccccc4)CC3)o2)cc1 | 25% (inactive) | 9
CCn1c(=NC(=O)c2ccc(N3C(=O)CCC3=O)cc2)sc2c(OC)ccc(OC)c21 | 66% (active) | 32
CCc1ccc2c(c1)[C@H]1OCC[C@H]1[C@@H](c1cccs1)N2 | 0% (inactive) | 21
Cn1nnnc1SCC(=O)Nc1nc(-c2ccccc2)c(-c2ccccc2)o1 | 45% (inactive) | 7
COc1cc2c(cc1OC)C(Cc1ccc(O)cc1)NCC2 (stereo unspecified) | 26% (inactive) | 32
CC(=O)Nc1ccc(N=Cc2nc(-c3ccc(C)cc3)oc2O)cc1 | 29% (inactive) | 60
O=C(CSc1nc(C2CCCCC2)n(-c2ccccc2)n1)NCC(F)(F)F | 41% (inactive) | 46
CN(C)CC(=O)N1c2ccccc2CCc2ccc(NC(=O)c3ccc(N)cc3)cc21 | 44% (inactive) | 41
O=C(NNC(=O)c1ccc(SCC2CCCO2)c([N+](=O)[O-])c1)c1ccc(Cl)c([N+](=O)[O-])c1 (stereo unspecified) | 35% (inactive) | 45
CN(c1ccccc1C(=O)O)S(=O)(=O)c1ccc2c3c(cccc13)C(=O)N2 | 40% (inactive) | 12
Cc1nc2ccccc2c(=O)n1/N=C/c1c(O)ccc2oc3c(c12)CCCC3 | 48% (inactive) | 52

Reference: PubChem BioAssay AID1211 (NMMLSC, 2008)
